PubChem BioAssay AID1159580 (chemical genetic matrix, 2015)
Screen size: about 5,500 compounds; about 2,000 (36%) were called active. About 18% were inconclusive and are not listed. Rule as the data show it: active = normalized growth mostly below about 0.91 (no sharp cut-off); inconclusive = no clear call, values can overlap the other calls; inactive = mostly above about 0.92. The list shows a part of the results.

Experiment: chemical genetic growth profiling, strain panel (AID 1159580);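 also: tested at 20 µM; growth read once vehicle control cultures reached saturation at 30 °C; 1 = growth at the plate median or of vehicle wells; lower values mean less growth of the strain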
Conditions: growth OD

Measured: normalized growth

O=c1[nH]cnc2nc[nH]c12
inactive: S. cerevisiae deletion strains, locus YJR066W, strain TOR1, stronger effect = lower value 0.979 | S. cerevisiae deletion strains, locus YJR075W, strain HOC1, stronger effect = lower value 1.01 | S. cerevisiae deletion strains, locus YKL009W, strain mrt4, stronger effect = lower value 0.974 | S. cerevisiae deletion strains, locus YKL068W, stronger effect = lower value 1.02 | S. cerevisiae deletion strains, locus YKL085W, strain MDH1 (second series), stronger effect = lower value 0.984 | S. cerevisiae deletion strains, locus YKL085W, strain MDH1, stronger effect = lower value 0.984 | S. cerevisiae deletion strains, locus YKL160W, strain elf1, stronger effect = lower value 1.01 | S. cerevisiae deletion strains, locus YKR001C, strain vps1, stronger effect = lower value 0.975 | S. cerevisiae deletion strains, locus YKR026C, strain gcn3, stronger effect = lower value 1.02 | S. cerevisiae deletion strains, locus YKR091W, strain srl3, stronger effect = lower value 1.02 | S. cerevisiae deletion strains, locus YLL001W, strain dnm1, stronger effect = lower value 1.01 | S. cerevisiae deletion strains, locus YLL026W, stronger effect = lower value 1.02 | S. cerevisiae deletion strains, locus YLL041C, strain sdh2, stronger effect = lower value 1.02 | S. cerevisiae deletion strains, locus YLR027C, strain aat2, stronger effect = lower value 1.01 | S. cerevisiae deletion strains, locus YLR039C, strain RIC1, stronger effect = lower value 1.01 | S. cerevisiae deletion strains, locus YLR058C, strain SHM2, stronger effect = lower value 1 | S. cerevisiae deletion strains, locus YLR102C, strain apc9, stronger effect = lower value 0.979 | S. cerevisiae deletion strains, locus YLR113W, strain HOG1, stronger effect = lower value 1.01 | S. cerevisiae deletion strains, locus YLR221C, strain rsa3, stronger effect = lower value 1.02 | S. cerevisiae deletion strains, locus YLR258W, strain gsy2, stronger effect = lower value 1.01 | S. cerevisiae deletion strains, locus YLR262C, strain YPT6 (second series), stronger effect = lower value 1.02 | S. cerevisiae deletion strains, locus YLR262C, strain YPT6, stronger effect = lower value 0.991 | S. cerevisiae deletion strains, locus YLR268W, strain sec22, stronger effect = lower value 0.971 | S. cerevisiae deletion strains, locus YLR320W, strain mms22, stronger effect = lower value 1.03 | S. cerevisiae deletion strains, locus YLR330W, strain CHS5, stronger effect = lower value 0.998 | S. cerevisiae deletion strains, locus YLR342W, strain FKS1 (second series), stronger effect = lower value 0.975 | S. cerevisiae deletion strains, locus YLR342W, strain FKS1, stronger effect = lower value 1.02 | S. cerevisiae deletion strains, locus YLR357W, strain rsc2, stronger effect = lower value 1.04 | S. cerevisiae deletion strains, locus YLR370C, strain arc18, stronger effect = lower value 1 | S. cerevisiae deletion strains, locus YLR371W, strain rom2, stronger effect = lower value 0.962 | S. cerevisiae deletion strains, locus YLR384C, strain iki3, stronger effect = lower value 1 | S. cerevisiae deletion strains, locus YLR418C, strain cdc73, stronger effect = lower value 0.994 | S. cerevisiae deletion strains, locus YML016C, strain PPZ1, stronger effect = lower value 0.995 | S. cerevisiae deletion strains, locus YML032C, strain rad52, stronger effect = lower value 0.988 | S. cerevisiae deletion strains, locus YML120C, strain ndi1, stronger effect = lower value 1.01 | S. cerevisiae deletion strains, locus YML124C, strain tub3, stronger effect = lower value 0.978 | S. cerevisiae deletion strains, locus YMR058W, strain fet3, stronger effect = lower value 1.02 | S. cerevisiae deletion strains, locus YMR078C, strain ctf18, stronger effect = lower value 0.997 | S. cerevisiae deletion strains, locus YMR125W, strain sto1, stronger effect = lower value 1.01 | S. cerevisiae deletion strains, locus YMR129W, stronger effect = lower value 1.01 | S. cerevisiae deletion strains, locus YMR205C, strain PFK2, stronger effect = lower value 1.02 | S. cerevisiae deletion strains, locus YMR223W, strain ubp8, stronger effect = lower value 0.985 | S. cerevisiae deletion strains, locus YMR231W, strain pep5, stronger effect = lower value 0.987 | S. cerevisiae deletion strains, locus YMR263W, strain SAP30, stronger effect = lower value 0.999 | S. cerevisiae deletion strains, locus YMR307W, strain GAS1, stronger effect = lower value 1.02 | S. cerevisiae deletion strains, locus YNL067W, strain RPL9B, stronger effect = lower value 1.02 | S. cerevisiae deletion strains, locus YNL071W, strain lat1, stronger effect = lower value 1.01 | S. cerevisiae deletion strains, locus YNL153C, strain GIM3, stronger effect = lower value 1.02 | S. cerevisiae deletion strains, locus YNL183C, strain NPR1, stronger effect = lower value 0.978 | S. cerevisiae deletion strains, locus YNL209W, strain ssb2, stronger effect = lower value 1.02 | S. cerevisiae deletion strains, locus YNL233W, strain BNI4, stronger effect = lower value 0.999 | S. cerevisiae deletion strains, locus YNL248C, strain rpa49, stronger effect = lower value 1.02 | S. cerevisiae deletion strains, locus YNL250W, strain rad50, stronger effect = lower value 0.977 | S. cerevisiae deletion strains, locus YNL271C, strain bni1, stronger effect = lower value 0.978 | S. cerevisiae deletion strains, locus YNL298W, strain CLA4, stronger effect = lower value 1 | S. cerevisiae deletion strains, locus YNL307C, strain MCK1, stronger effect = lower value 0.982 | S. cerevisiae deletion strains, locus YNL322C, strain KRE1 (second series), stronger effect = lower value 1.02 | S. cerevisiae deletion strains, locus YNL322C, strain KRE1, stronger effect = lower value 1.01 | S. cerevisiae deletion strains, locus YNR049C, strain mso1, stronger effect = lower value 1.03 | S. cerevisiae deletion strains, locus YNR052C, strain pop2, stronger effect = lower value 0.978 | S. cerevisiae deletion strains, locus YOL012C, strain htz1 1.01 | S. cerevisiae deletion strains, locus YOL147C, strain pex11, stronger effect = lower value 0.98 | S. cerevisiae deletion strains, locus YOR001W, strain rrp6, stronger effect = lower value 1.02 | S. cerevisiae deletion strains, locus YOR061W, strain CKA2, stronger effect = lower value 0.99 | S. cerevisiae deletion strains, locus YOR069W, strain VPS5, stronger effect = lower value 0.988 | S. cerevisiae deletion strains, locus YOR070C, strain gyp1, stronger effect = lower value 1.01 | S. cerevisiae deletion strains, locus YOR080W, strain dia2, stronger effect = lower value 1.03 | S. cerevisiae deletion strains, locus YOR083W, strain WHI5, stronger effect = lower value 1.01 | S. cerevisiae deletion strains, locus YOR106W, strain vam3, stronger effect = lower value 1.01 | S. cerevisiae deletion strains, locus YOR136W, strain idh2, stronger effect = lower value 0.973 | S. cerevisiae deletion strains, locus YOR144C, strain elg1, stronger effect = lower value 0.989 | S. cerevisiae deletion strains, locus YOR184W, strain ser1, stronger effect = lower value 0.98 | S. cerevisiae deletion strains, locus YOR231W, strain MKK1, stronger effect = lower value 1.02 | S. cerevisiae deletion strains, locus YOR265W, strain rbl2, stronger effect = lower value 1.03 | S. cerevisiae deletion strains, locus YOR270C, strain vph1, stronger effect = lower value 1.11 | S. cerevisiae deletion strains, locus YOR290C, strain snf2, stronger effect = lower value 1 | S. cerevisiae deletion strains, locus YOR316C, strain cot1, stronger effect = lower value 0.989 | S. cerevisiae deletion strains, locus YPL051W, strain arl3, stronger effect = lower value 1.03 | S. cerevisiae deletion strains, locus YPL055C, strain LGE1, stronger effect = lower value 1.03 | S. cerevisiae deletion strains, locus YPL078C, strain atp4, stronger effect = lower value 1.02 | S. cerevisiae deletion strains, locus YPL106C, strain sse1, stronger effect = lower value 0.994 | S. cerevisiae deletion strains, locus YPL240C, strain hsp82, stronger effect = lower value 1.01 | S. cerevisiae deletion strains, locus YPL256C, strain CLN2, stronger effect = lower value 0.996 | S. cerevisiae deletion strains, locus YPR119W, strain clb2, stronger effect = lower value 0.99 | S. cerevisiae deletion strains, locus YPR141C, strain kar3, stronger effect = lower value 0.977 | S. cerevisiae deletion strains, locus YPR163C, strain tif3, stronger effect = lower value 0.988 | S. cerevisiae deletion strains, locus YPR167C, strain met16, stronger effect = lower value 0.965 | S. cerevisiae deletion strains, strain wtn01, stronger effect = lower value 0.975 | S. cerevisiae strains, strain wild type, stronger effect = lower value 1
